Compound activity (PubChem BioAssay)
PINK1 expr mod: A Quantitative High throughput Screen to Identify Chemical Modulators of PINK1 Expression; PINK1 immunofluorescence, high-content cytometry, 24 h; Potency, µM (top dose mostly 76.6 µM), for inactives: at the top dose activation (PINK1 increase), hits mostly activators; hit rate 0.2% among 410,000; active means well fitted activation curve with a large enough effect; inconclusive means small, poorly fitted or top-dose-only effect; cell line not stated here; further: % of control where 0% means no effect; nearly all actives have a fitted effect of over 65% in size
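Readout is PINK1 immunofluorescence, quantified alongside mitochondrial, cell and nuclear markers by laser-scanning microplate cytometry. Cells from a stable line were exposed to compound titrations (5 concentrations) for 24 hours, with CCCP controls.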
Epigenetic derep: Quantitative High-Throughput Screen for Regulators of Epigenetic Control; murine LDR cells, GFP reporter derepression, 30 h; AID 1865, 2009; hit rate 0.2% among 280,000; Potency, µM (highest dose often 53.9 µM), inactives show top-dose GFP activation, most hits filed as activators; further: % of control where 0% means no effect; nearly all actives have a fitted effect of over 60% in size
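Murine LDR cells carrying a silenced, genomically integrated CMV-driven GFP reporter were exposed to compound for 30 hours at 37 C. After PBS washes, GFP-positive cells (20–120 um objects) were counted by laser-scanning microplate cytometry.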
RORgamma inh: qHTS for inhibitors of ROR gamma transcriptional activity; Potency, µM (top dose mostly 53.6 µM), for the others: top-dose activity change, negative = inhibition, hits mostly inhibitors; Nuclear receptor ROR-gamma (Mus musculus), P51450; AID 2551, 2010; Drosophila S2 Gal4-RORgamma UAS-luciferase reporter, 20 h; hit rate 5.4% among 310,000; further: on the % scale 0 is the no-effect control and ±100 the full control effect; nearly all actives have a fitted effect of over 60% in size
Target sequence (P51450 whole entry, looked up, the tested form may be a part): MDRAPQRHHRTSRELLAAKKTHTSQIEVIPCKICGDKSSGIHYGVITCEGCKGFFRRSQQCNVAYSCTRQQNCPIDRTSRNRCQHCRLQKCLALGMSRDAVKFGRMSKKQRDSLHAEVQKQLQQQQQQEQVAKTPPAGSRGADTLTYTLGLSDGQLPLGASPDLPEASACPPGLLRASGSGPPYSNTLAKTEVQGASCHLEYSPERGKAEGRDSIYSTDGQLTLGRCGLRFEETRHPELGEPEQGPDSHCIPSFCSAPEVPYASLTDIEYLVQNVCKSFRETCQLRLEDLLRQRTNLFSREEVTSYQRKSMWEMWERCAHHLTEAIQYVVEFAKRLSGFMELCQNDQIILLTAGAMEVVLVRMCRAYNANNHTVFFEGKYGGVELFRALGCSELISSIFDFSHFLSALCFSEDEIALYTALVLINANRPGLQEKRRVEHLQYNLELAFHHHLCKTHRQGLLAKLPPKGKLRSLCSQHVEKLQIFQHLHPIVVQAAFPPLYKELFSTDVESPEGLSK
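Luciferase reporter read in Schneider cells carrying Gal4-RORγ (mouse) and UAS-Photinus luciferase; cells given compound 1 h before 700 uM copper sulfate induction, then incubated 20 h at ambient temperature.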
Sfp inh: qHTS Assay for Inhibitors of Bacillus subtilis Sfp phosphopantetheinyl transferase (PPTase). Biochemical Sfp PPTase activity, qHTS. 4'-phosphopantetheinyl transferase ffp (Bacillus subtilis), Q9F4F7. Potency, µM, for the others: largest response in the series, negative = inhibition, usual class: inhibitors. hit rate 3.5% among 310,000. AID 1490, 2009;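 further: the enzyme is Sfp with the accession as filed and its product quenches rhodamine fluorescence; 0% = enzyme reaction without inhibitor and -100% = no enzyme wells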
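With Hepes-Na pH 7.6 buffer containing 10 mM MgCl2, Sfp (15 nM) modified BHQ-2-YbbR (12.5 uM) using rhodamine-CoA (5 uM). Two reads 30 minutes apart at 525/598 nm yielded each well's rate.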
ClpP mod: qHTS Assay for Activators of ClpP; ATP-dependent Clp protease proteolytic subunit (Bacillus subtilis (strain 168)), P80244; Potency, µM (highest dose often 57.5 µM), inactives show at the highest dose activity change, negative = active; purified B. subtilis ClpP, FRET peptide cleavage, 20 min; hit rate 1.9% among 340,000; active means well fitted falling curve with a large enough effect; inconclusive means small, poorly fitted or top-dose-only effect; inactive means no such curve, though single readings can be large or run the other way; further: the source files actives as falling curves though it sought activators and does not explain the sign; nearly all actives have a fitted effect of over 65% in size
Target sequence (P80244 whole entry, looked up): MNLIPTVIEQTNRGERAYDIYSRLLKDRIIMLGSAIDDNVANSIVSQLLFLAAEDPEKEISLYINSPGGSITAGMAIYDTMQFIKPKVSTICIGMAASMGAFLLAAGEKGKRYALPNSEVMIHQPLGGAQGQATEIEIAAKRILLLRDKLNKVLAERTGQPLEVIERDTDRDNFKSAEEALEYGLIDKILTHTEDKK
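Purified B. subtilis ClpP, 10 microg/mL final in Tris/HCl pH8 with KCl, BSA, glycerol and Tween-20, cleaved an Abz/nitrotyrosine-quenched decapeptide. Fluorescence (ex 320, em 430) was read at 0 and 20 min at room temperature. Delta was normalized to 5.8 microM ADEP and DMSO/no-enzyme controls.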
VP16 counter: VP16 counterscreen qHTS for inhibitors of ROR gamma transcriptional activity. Drosophila S2 Gal4-VP16 UAS-luciferase, luminescence, 20 h. hit rate 3.5% among 310,000. Potency, µM (doses to about 53.6 µM), without a hit: at the top dose activity, negative = inhibition, hits mostly inhibitors. AID 2546, 2010;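 further: Gal4-VP16 expression switched on by copper sulfate through the metallothionein promoter; on the % scale 0 is the no-effect control and ±100 the full control effect; nearly all actives have a fitted effect of over 50% in size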
An asterisk follows results filed as active; ? = inconclusive; . = no result shown; [ ] = remark or other dose. Compounds with a hit are over-represented: about 8.1% of the library has one in this group of screens. Unless noted, the call rests on the fitted dose curve; in most records, active means well fitted curve in the direction sought with a large enough effect; inconclusive means small, poorly fitted or top-dose-only effect, or another doubt; inactive means no such curve, though single readings can be large; an effect the other way counts as inactive or inconclusive. Potency means the concentration at half of the fitted maximal effect.

SMILES	PINK1 expr mod	Epigenetic derep	RORgamma inh	Sfp inh	ClpP mod	VP16 counter
O=C(N/N=C/c1cn(CCOc2ccccc2)c2ccccc12)c1ccncc1	-2.1%	-1.8%	6.31µM*	-3.1%	0.3%	10µM*
CC(=O)c1c(N2CCN(CCO)CC2)nc(=S)n(-c2ccccc2)c1C	-1.8%	-1.5%	17.6%	29.2%	.	-1.4%
O=C(CN1C(=O)c2ccccc2S1(=O)=O)c1ccccc1F	-0.1%	.	?	-9.2%	-1.4%	?
CN(C)S(=O)(=O)c1cccc(NC(=S)Nc2cccc3cnccc23)c1	1.9%	0.2%	?	2.51µM*	.	?
CC1=C(C(N)=O)C(c2ccc(C(C)C)cc2)n2nc(SCc3ccccc3)nc2N1 (stereo unspecified)	2.4%	-1.1%	.	.	-2.8%	.
Cc1[nH]n(-c2ccccc2)c(=O)c1C(C[N+](=O)[O-])c1ccc(Br)cc1 (stereo unspecified)	-0.5%	0.7%	?	-23.8%	-1.0%	-26.5%
CCCC(=O)Nc1sc2c(c1C(=O)OCC)CC(C)(C)OC2	2.0%	-1.4%	2.6%	9.6%	-0.3%	-0.6%
COc1ccc(C2(C)NC(=O)N(CC(=O)Nc3ccc(-c4nc5ccc(C)cc5s4)cc3)C2=O)cc1 (stereo unspecified)	3.1%	-1.2%	-13.9%	-3.7%	.	-9.3%
O=C(NC12CC3CC(CC(C3)C1)C2)N1CCN(c2nc(-c3ccccc3)cs2)CC1	2.2%	-0.2%	34.7%	0.7%	0.6%	?
CCCn1c(-c2ccc(F)cc2)nc2c(NCCCCN(CC)CC)nc(C)nc21	.	0.2%	-17.4%	4.8%	.	-5.5%
CC(=O)OCCNc1cc(Sc2nc3ccccc3[nH]2)c2nonc2c1[N+](=O)[O-]	1.4%	-0.1%	9.4%	1.58µM*	-2.7%	-3.2%
N#Cc1c(-c2ccc(Br)cc2)cc(-c2cccnc2)nc1N	0.1%	-1.3%	-7.5%	9.4%	-3.2%	-11.4%
CN1CCN(c2nc(-c3cccnc3)nc3ccccc23)CC1	26.0%[38.3 µM]	-7.2%	-12.3%	-1.3%	25.1µM*	-26.0%
Cc1cccc(-c2c3c(=O)n(C)c(=O)n(C)c3c3c(C)nc4ccccc4n23)c1	1.4%	0.0%	.	.	-14.4%	.
CC1Cc2cc(S(=O)(=O)NCc3ccc(Cl)cc3)ccc2N1C(=O)C1CCC1 (stereo unspecified)	-0.3%	0.8%	.	.	-3.2%	.
O=C(Nc1c(-c2ccccc2)nc2ccccn12)c1ccc(Br)cc1	0.3%	-1.3%	.	.	-2.3%	.
CCOC(=O)c1ccc(NC(=O)c2c(NCc3cc(OC)c(OC)cc3OC)sc3c2CCCC3)cc1	1.2%	-0.2%	.	.	-6.6%	.
COc1ccc(S(=O)(=O)Nc2ccc3c(c2)sc(=O)n3C)cc1Cl	1.5%	0.0%	.	.	-3.6%	.
CCOC(=O)c1ccc(NC(=O)Cn2nnc(-c3ccc(C(F)(F)F)cc3)n2)cc1	4.9%	?	.	.	0.2%	.
CCCCCOc1ccc(CSCCNC(=S)Nc2ccccc2)cc1	1.1%	2.0%	3.16µM*	23.9%	1.0%	3.16µM*
COc1ccccc1/C=N/NC(=O)c1ccccc1Cl	-1.6%	1.3%	-31.4%	9.0%	.	-1.4%
Cc1ccc2c(c1)c1c(c(=O)n(-c3ccccc3)c(=O)n1CC(=O)c1ccc(F)cc1)n2C	1.2%	-2.1%	.	.	-9.8%	.
COc1ccccc1NC(=S)NNC(=O)c1nn(C)cc1Cl	0.9%	-2.6%	10µM*	-10.8%	-1.6%	?
O=C(O)c1cc(S(=O)(=O)O)ccc1O	0.0%	0.4%	-34.8%	-10.2%	20µM*	1.4%
Cc1ccc(/C=N/Nc2ccc3c(C(F)(F)F)cc(C(F)(F)F)nc3n2)cc1	2.5%	-0.9%	-29.9%	23.1%	-4.0%	0.5%
SMILES	PINK1 expr mod	Epigenetic derep	RORgamma inh	Sfp inh	ClpP mod	VP16 counter
N#Cc1cn(-c2ccccc2)nc1-c1cc2ccccc2oc1=O	-0.5%	0.0%	15.6%	8.4%	31.6µM*	12.4%
CCCOCC1CC(CCc2nc(=S)[nH][nH]2)C(=O)O1 (stereo unspecified)	-3.3%	-1.8%	-15.8%	56.2µM*	1.0%	-4.3%
Cc1cc(C(=O)Nc2cccc(-c3nc(CNC(=O)c4ccccc4C(F)(F)F)c(C)o3)c2)c(C)o1	2.5%	.	.	.	.	.
Cc1noc(Cn2c(=O)c3cc4c(cc3n(CC(=O)Nc3ccc(C(C)C)cc3)c2=O)OCO4)n1	2.1%	8.6%	.	.	35.5µM*	.
COc1ccc(NS(=O)(=O)c2ccc(OC)c(N(C)S(=O)(=O)c3ccc(Cl)cc3)c2)cc1	-3.0%[38.3 µM]	-1.1%	?	4.2%	-3.7%	11.2µM*
O=C(CSc1c2c(nc3ccccc13)CCC2)Nc1ccc(F)cc1	8.2%	4.4%	.	.	-2.3%	.
Cc1ccc(NC(=S)NNC(=O)CCn2cc(C)cn2)cc1	0.3%[38.3 µM]	-0.2%	0.282µM*	5.3%	-0.6%	1.41µM*
CCCCn1c(=NC(=O)c2cccnc2)c(C(=O)OCC)cc2c(=O)n3ccccc3nc21	2.3%	-0.8%	-22.4%	4.0%	?	-20.4%
Nc1ccc(/C=C/c2ccnc3ccccc23)cc1	-0.4%	.	.	.	-0.2%	.
COc1cccc(CNc2nc3ccc(C)cc3n3cnnc23)c1	39.8µM*	?	4.3%	4.8%	-1.3%	-9.1%
Cc1cccc(C)c1-n1cccc1/C=C1\SC(=S)N(c2cccc(C(=O)O)c2)C1=O	3.8%	-0.3%	13.5%	39.8µM*	.	-12.5%
CC1CN(S(=O)(=O)c2cccc(-c3cn4ccccc4n3)c2)CC(C)O1 (stereo unspecified)	2.0%[38.3 µM]	-4.6%	?	13.7%	-14.9%	0.355µM*
COc1cc2[nH]c(=O)n(Cc3ccccc3Cl)c(=O)c2cc1OC	-2.7%	-1.0%	0.6%	2.1%	?	-0.2%
O=C(CNC(=O)c1ccncc1)N/N=C/c1ccccn1	3.9%	5.9%	-17.4%	56.2µM*	-2.1%	-6.4%
Cc1sc2ccccc2[n+]1CCc1ccccc1	.	.	.	.	-5.2%	.
CN(C)c1oc(-c2ccccc2[N+](=O)[O-])nc1C#N	-1.1%	1.1%	8.6%	10µM*	-12.5%	-2.1%
CC(C)(C)C(=O)NC1(C(F)(F)F)C(=O)Nc2c1c(=O)[nH]c(=O)n2-c1ccccc1 (stereo unspecified)	-2.1%	0.8%	.	.	-0.1%	.
